# Assay outcomes as filed in PubChem.
# The list is not random: actives were taken first. Their share in the collection is about 1.3%.
# MIN6 prolif = inducers of beta-cell replication in MIN6 cells | MIN6 cells proliferation, ATPlite luminescence, 48 h; cells starved in 0.2% serum; 100% = growth in 10% serum | proliferation, % at 10 µM | actives 0.29% (n = 330,000) | AID 2380;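 active = compounds whose signal lies at least 3.5 SD above the mean of all wells on their plate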;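 also: 0% = DMSO-treated cells in low-serum medium and 100% = 10% serum control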
# RAD54 inh = inhibitors of human RAD54 branch migration | RAD54 Holliday junction branch migration, FAM/BHQ fluorescence | Q92698 | inhibition, % at 10.4 µM | actives 0.14% (n = 360,000) | AID 602329;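 active = mean normalized replicate activity at least 40 and at least half of replicates scoring 40 or more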;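 also: 0% = median of neutral control wells and 100% = median of positive control wells; inhibitors cause a drop in the FAM fluorescence signal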
# PREPL inh = inhibitors of human prolyl oligopeptidase-like enzyme PREPL. Q4J6C6. AID 2751. inhibition, % at 5.96 µM. actives 0.68% (n = 320,000). recombinant PREPL, fluorescence polarization activity-based probe;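 also: 0% = enzyme with DMSO and 100% = wells lacking enzyme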
# Target sequence (Q4J6C6 whole entry, looked up): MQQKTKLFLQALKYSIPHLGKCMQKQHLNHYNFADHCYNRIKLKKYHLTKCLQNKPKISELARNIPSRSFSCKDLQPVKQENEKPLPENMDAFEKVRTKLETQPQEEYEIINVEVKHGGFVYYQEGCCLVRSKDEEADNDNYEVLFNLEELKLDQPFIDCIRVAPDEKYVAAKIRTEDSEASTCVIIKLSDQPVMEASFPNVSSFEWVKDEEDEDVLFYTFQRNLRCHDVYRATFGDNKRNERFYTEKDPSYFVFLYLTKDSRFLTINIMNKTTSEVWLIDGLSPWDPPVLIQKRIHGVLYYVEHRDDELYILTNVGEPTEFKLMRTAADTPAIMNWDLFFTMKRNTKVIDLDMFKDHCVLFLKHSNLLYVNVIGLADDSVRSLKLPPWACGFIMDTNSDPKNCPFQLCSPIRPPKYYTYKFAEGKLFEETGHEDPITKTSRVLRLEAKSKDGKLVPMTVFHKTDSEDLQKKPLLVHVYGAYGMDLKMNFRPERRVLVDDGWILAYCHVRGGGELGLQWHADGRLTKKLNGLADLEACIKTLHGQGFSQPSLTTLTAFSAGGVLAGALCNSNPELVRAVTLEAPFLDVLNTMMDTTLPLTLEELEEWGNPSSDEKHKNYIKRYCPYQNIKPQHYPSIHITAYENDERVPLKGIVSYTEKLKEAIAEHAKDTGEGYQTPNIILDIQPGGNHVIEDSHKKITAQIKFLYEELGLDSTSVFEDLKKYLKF
# RAD52 inh = inhibitors of human RAD52 DNA annealing; P43351; recombinant RAD52 DNA annealing, FRET fluorescence; AID 651710; actives 0.46% (n = 360,000); inhibition, % at 18.7 µM;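 active = every replicate showing at least 50% inhibition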
# UBC13 polyUb = inhibitors of human UBC13 polyubiquitin chain formation | TR-FRET | P61088 | actives 0.47% (n = 330,000) | inhibition, % at 20 µM | AID 485273; in the data active = inhibition above about 45%, passing the limit was not always enough
# DNA FID counter = displaces DNA intercalator in HCV helicase counter-screen | DNA fluorescent intercalator displacement, fluorescence | inhibition, % at 7.9 µM | actives 0.17% (n = 290,000); in the data active = inhibition above about 37%;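 also: 0% = vehicle and 100% = reference compound; higher means more ethidium bromide displaced from hairpin DNA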
# PREPL confirm = confirmation of human PREPL enzyme inhibitors | actives 67% (n = 2,000) | inhibition, % at 5.96 µM | shares compounds with PREPL inh | recombinant PREPL, fluorescence polarization activity probe;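 also: 0% = protein with DMSO and 100% = wells lacking protein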
# Casp3 UBC13 ctr = inhibits human caspase-3 in UBC13 counter-screen; actives 4% (n = 1,400); shares compounds with UBC13 polyUb; Recombinant caspase-3, Caspase-Glo 3/7 luminescence, 60 min; AID 488856; inhibition, % at 20 µM;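 active = mean inhibition across replicates above about 26%, limit read from the data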;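 also: plate controls were DMSO with caspase-3 for no effect and DMSO wells lacking enzyme for full effect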
# UBC13 conf = human UBC13 polyubiquitin inhibition, confirmed. inhibition, % at 10 µM. UBC13 polyubiquitination, TR-FRET, biochemical. actives 68% (n = 1,400). AID 488859. shares compounds with UBC13 polyUb; in the data active = inhibition above about 45%
# Active calls of the source: *; / = no result shown. Rule as the data show it, unless noted: active = inhibition above about 43%; inactive = the rest.
SMILES,MIN6 prolif,RAD54 inh,PREPL inh,RAD52 inh,UBC13 polyUb,DNA FID counter,PREPL confirm,Casp3 UBC13 ctr,UBC13 conf
C#CCOCCOCCOCCNc1nc(N2CCN(C(=O)[C@H]([C@@H](C)CC)n3cc([C@@H](N)CO)nn3)CC2)nc(N2CCN(C(=O)[C@H](Cc3cc4ccccc4[nH]3)n3cc([C@@H](N)C(C)CC)nn3)CC2)n1 (stereo not given in full),-2.6,/,48.3*,/,59.6*,40.9*,49.2*,8.4,46.2*
C#CCOCCOCCOCCNc1nc(N2CCN(C(=O)[C@H](Cc3ccc(O)cc3)n3cc([C@@H](N)C(C)CC)nn3)CC2)nc(N2CCN(C(=O)[C@H](Cc3cc4ccccc4[nH]3)n3cc([C@@H](N)C(C)CC)nn3)CC2)n1 (stereo not given in full),2.9,7.0,46.5*,/,77.0*,50.7*,41.3,-2.5,66.1*
O=C(NCC[C@H]1CC[C@H](NC(=O)Nc2cc(F)ccc2F)[C@H](CO)O1)Nc1ccc(Cl)cc1,/,2.1,/,12.9,/,/,/,/,/
c1ccc(CN2CCN(c3nc(-c4ccccc4)nc4ccccc34)CC2)cc1,-3.2,-0.5,-15.8,/,4.1,1.4,/,/,/
COc1ccc(CNCc2ccncc2)c(OC)c1,-1.0,-2.2,3.1,-17.4,-3.9,0.2,/,/,/
COc1ccccc1-c1cn(CC[C@H]2CC[C@@H](NC(=O)NC(C)C)[C@@H](CO)O2)nn1,/,-0.5,/,-6.4,/,/,/,/,/
CC(=O)N1CC2(C1)[C@@H](c1ccccc1)[C@@H](CO)N2Cc1cc(F)ccc1F,/,/,/,-60.0,/,/,/,/,/
COc1ccc(C)cc1Nc1n[n+](-c2ccccc2)c(-c2ccc(OC)c(OC)c2OC)s1,-8.1,12.6,53.4*,-2.2,47.9*,-15.9,60.2*,-4.1,30.5
C#CCOCCOCCOCCNc1nc(N2CCN(C(=O)[C@H](Cc3ccc(O)cc3)n3cc([C@@H](N)C(C)CC)nn3)CC2)nc(N2CCN(C(=O)[C@H](Cc3cc4ccccc4[nH]3)n3cc([C@@H](N)CC(C)C)nn3)CC2)n1 (stereo not given in full),6.8,/,55.8*,-39.9,75.6*,59.9*,47.8*,-3.5,56.0*
COC(=O)CCC(=O)OC1(C)C(=O)C2=CN(Cc3ccco3)C(c3ccc(OC)cc3)=CC2=C(Br)C1=O (stereo not given),-4.8,/,7.7,/,-65.4,/,/,/,/
C/C(=N\NC(=O)c1nnn(-c2nonc2N)c1-c1cccs1)c1cccc(O)c1,1.3,-6.6,3.6,0.2,0.1,-23.1,/,/,/
COC(=O)c1sccc1NC(=O)c1cccc(OC)c1,-1.5,/,0.7,/,19.6,-15.9,/,/,/
C[C@H](CO)N1C[C@H](C)[C@H](CN(C)Cc2cccnc2)Oc2cc(C#CC3CC3)ccc2S1(=O)=O,/,5.5,/,5.0,/,/,/,/,/
O=C(C[n+]1ccc(/C=C/c2ccccc2)cc1)c1ccc2c(c1)OCCO2,-2.3,25.8,63.2*,76.2*,52.7*,19.3,42.6,-2.1,20.1
Cc1ccc2c(c1)c1c(n2CC(O)CNC2CCCCC2)CCCC1 (stereo not given),-6.4,7.2,49.7*,24.5,60.6*,28.6,46.0*,2.3,30.5
C#CCOCCOCCOCCNc1nc(N2CCN(C(=O)[C@H](Cc3cc4ccccc4[nH]3)n3cc([C@@H](N)CC(C)C)nn3)CC2)nc(N2CCN(C(=O)[C@H](Cc3cc4ccccc4[nH]3)n3cc([C@@H](N)CC(C)C)nn3)CC2)n1,-0.8,-3.5,69.0*,/,105.7*,63.9*,55.7*,-0.9,104.8*
COc1ccc(/C=N/Nc2cc(C)nc3ccc(Br)cc23)cc1,-7.0,118.6*,55.9*,4.4,60.8*,28.4,52.3*,3.6,84.6*
COc1ccc(NC(=O)N2[C@@H]3CNC[C@H]2C3c2ccc(-c3ccc(OC)cc3)cc2)cc1 (stereo not given in full),/,/,/,2.3,/,/,/,/,/
C#CCOCCOCCOCCNc1nc(N2CCN(C(=O)[C@H](Cc3cc4ccccc4[nH]3)n3cc([C@@H](N)C(C)CC)nn3)CC2)nc(N2CCN(C(=O)[C@H](CCCCN)n3cc([C@@H](N)CC(C)C)nn3)CC2)n1 (stereo not given in full),2.1,/,45.6*,/,97.6*,44.5*,50.1*,-1.9,115.6*
COc1ccc(C(=O)Nc2ccc3oc(-c4cccnc4)nc3c2)cc1OC,4.2,/,3.8,-0.4,6.5,10.1,/,/,/
C#CCOCCOCCOCCNc1nc(N2CCN(C(=O)[C@H](Cc3cc4ccccc4[nH]3)n3cc([C@@H](N)C(C)CC)nn3)CC2)nc(N2CCN(C(=O)[C@H](Cc3cc4ccccc4[nH]3)n3cc([C@@H](N)Cc4ccc(O)cc4)nn3)CC2)n1 (stereo not given in full),-1.1,/,57.6*,/,124.4*,41.1*,56.6*,-2.0,118.9*
COc1ccc(-n2c(N)c(C(=O)NCc3ccco3)c3nc4ccccc4nc32)cc1,-2.1,/,8.7,/,-25.9,-13.9,/,/,/
O=C(c1ccncc1)N1C[C@@H]2N[C@H](C1)C2c1ccc(/C=C/c2ccccc2)cc1 (stereo not given in full),/,/,/,4.4,/,/,/,/,/
O=C(C[C@H]1C[C@@H]2c3cc(NC(=O)Nc4ccccc4F)ccc3O[C@@H]2[C@H](CO)O1)NCc1ccc(Oc2ccccc2)cc1,/,3.2,/,-16.9,/,/,/,/,/
COc1ccc2nc(C)cc(N/N=C/c3cccc(OC)c3O)c2c1,-4.9,108.1*,64.1*,49.2,58.4*,6.8,59.5*,2.5,110.9*
